Results on one sequence are retold here after PMC7862700, “An all-to-all approach to the identification of sequence-specific readers for epigenetic DNA modifications on cytosine”.

Common to all, as to test: DAPPL (digital affinity profiling via proximity ligation, sequencing); 10 mM Tris-HCl pH 7.5, 50 mM NaCl, 1 mM DTT, 4% glycerol, room temperature, 30 min; GST-TFs on glutathione beads, 16-mer random dsDNA library, 0.1% formaldehyde crosslink after washing; high values mean tight binding
Details in all cases: protein: recombinant; tags: N-terminal GST; dsDNA, one strand shown

One experiment concerns the target T1, FLI1 (Homo sapiens, UniProt Q01543 1-452).
T1 sequence: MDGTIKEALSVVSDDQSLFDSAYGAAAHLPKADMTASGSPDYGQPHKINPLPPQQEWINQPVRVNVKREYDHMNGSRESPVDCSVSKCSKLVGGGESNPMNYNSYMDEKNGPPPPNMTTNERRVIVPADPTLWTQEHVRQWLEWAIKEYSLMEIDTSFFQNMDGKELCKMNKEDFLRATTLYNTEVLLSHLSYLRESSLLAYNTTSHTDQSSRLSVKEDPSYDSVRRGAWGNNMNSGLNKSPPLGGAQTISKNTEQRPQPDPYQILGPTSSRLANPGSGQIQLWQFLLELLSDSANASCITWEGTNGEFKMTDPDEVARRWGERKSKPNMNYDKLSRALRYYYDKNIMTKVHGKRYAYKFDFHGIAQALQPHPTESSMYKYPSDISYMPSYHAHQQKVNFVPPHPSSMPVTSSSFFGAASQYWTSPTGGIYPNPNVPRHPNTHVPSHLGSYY
The procedure, abridged:
(§1)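 Binding signal is given per hexamer as its read frequency for a factor divided by its frequency in the tag-only sample. GST-fused human transcription factors were expressed in yeast, captured on glutathione beads, barcoded with DNA and pooled with that sample, then incubated with 200 nmole of a 16-mer random double-stranded DNA library in Tris/NaCl/DTT/glycerol buffer for 30 min at room temperature. The pools were then washed, crosslinked, proximity-ligated, amplified by PCR and sequenced on an Illumina NextSeq500.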

The target of the next experiment is T2, ELK1 (Homo sapiens, UniProt P19419 1-428).
T2 sequence: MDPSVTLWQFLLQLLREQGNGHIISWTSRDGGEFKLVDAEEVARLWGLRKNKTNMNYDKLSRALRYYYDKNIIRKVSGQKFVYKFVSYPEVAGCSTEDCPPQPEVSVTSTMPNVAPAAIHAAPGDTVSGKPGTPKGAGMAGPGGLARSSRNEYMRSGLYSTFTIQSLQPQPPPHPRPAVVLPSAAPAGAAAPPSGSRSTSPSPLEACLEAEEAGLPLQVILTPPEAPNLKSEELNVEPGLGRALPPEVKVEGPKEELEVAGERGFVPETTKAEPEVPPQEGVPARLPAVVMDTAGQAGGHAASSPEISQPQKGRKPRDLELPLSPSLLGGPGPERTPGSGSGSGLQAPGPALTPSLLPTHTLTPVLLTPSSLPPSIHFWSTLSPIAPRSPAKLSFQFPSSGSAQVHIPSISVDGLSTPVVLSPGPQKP
The procedure, abridged:
as §1

For the next experiment, the target named is T3, GABPA (Homo sapiens, UniProt Q06546 1-454).
T3 sequence: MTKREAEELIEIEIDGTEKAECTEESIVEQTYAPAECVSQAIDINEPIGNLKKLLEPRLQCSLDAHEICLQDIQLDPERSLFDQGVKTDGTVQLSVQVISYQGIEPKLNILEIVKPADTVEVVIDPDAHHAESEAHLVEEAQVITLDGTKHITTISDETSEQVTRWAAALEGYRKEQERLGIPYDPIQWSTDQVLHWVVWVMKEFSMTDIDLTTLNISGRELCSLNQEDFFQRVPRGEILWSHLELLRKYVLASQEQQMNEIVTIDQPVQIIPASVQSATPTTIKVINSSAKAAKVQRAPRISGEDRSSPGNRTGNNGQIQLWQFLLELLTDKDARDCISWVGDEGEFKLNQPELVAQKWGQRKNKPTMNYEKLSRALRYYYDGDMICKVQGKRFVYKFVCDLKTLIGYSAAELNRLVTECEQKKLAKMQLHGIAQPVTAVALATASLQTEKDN
The method, boiled down: as §1

The target in a further experiment is T4, ERG (Homo sapiens, UniProt P11308 1-479).
T4 sequence: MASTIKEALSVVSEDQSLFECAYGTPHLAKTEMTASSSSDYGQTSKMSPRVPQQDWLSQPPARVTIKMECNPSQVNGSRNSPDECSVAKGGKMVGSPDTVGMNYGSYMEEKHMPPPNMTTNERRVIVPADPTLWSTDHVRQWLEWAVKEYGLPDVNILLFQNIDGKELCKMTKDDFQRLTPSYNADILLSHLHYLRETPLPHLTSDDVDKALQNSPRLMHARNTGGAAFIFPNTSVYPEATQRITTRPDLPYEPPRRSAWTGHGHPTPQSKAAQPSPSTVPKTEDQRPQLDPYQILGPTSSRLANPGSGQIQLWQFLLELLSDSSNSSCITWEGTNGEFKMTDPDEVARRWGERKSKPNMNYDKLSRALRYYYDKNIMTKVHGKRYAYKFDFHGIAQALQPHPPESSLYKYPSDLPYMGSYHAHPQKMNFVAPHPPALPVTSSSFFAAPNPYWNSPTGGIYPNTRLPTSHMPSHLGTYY
The procedure, abridged: as §1

A further experiment addresses ELF1 (Homo sapiens, UniProt P32519 1-619). The method, boiled down: as §1
A further experiment addresses T5, EHF (Homo sapiens, UniProt Q9NZC4 1-300).
T5 sequence: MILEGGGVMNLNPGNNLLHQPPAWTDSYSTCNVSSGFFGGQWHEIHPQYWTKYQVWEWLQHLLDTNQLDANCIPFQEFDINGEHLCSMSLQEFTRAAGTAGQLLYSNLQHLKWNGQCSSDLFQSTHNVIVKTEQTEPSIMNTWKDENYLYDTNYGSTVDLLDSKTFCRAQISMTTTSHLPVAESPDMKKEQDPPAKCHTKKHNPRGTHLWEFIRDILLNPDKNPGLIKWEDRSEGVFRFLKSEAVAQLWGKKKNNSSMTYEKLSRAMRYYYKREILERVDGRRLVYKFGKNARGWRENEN
The method, boiled down: as §1

A further experiment deals with SPI1 (Homo sapiens, UniProt P17947 1-270). The procedure, abridged:
as §1

The target in another experiment is SPIB (Homo sapiens, UniProt Q01892 1-262). The procedure, abridged:
as §1

For the next experiment, the target named is T6, ELK3 (Homo sapiens, UniProt P41970 1-407).
T6 sequence: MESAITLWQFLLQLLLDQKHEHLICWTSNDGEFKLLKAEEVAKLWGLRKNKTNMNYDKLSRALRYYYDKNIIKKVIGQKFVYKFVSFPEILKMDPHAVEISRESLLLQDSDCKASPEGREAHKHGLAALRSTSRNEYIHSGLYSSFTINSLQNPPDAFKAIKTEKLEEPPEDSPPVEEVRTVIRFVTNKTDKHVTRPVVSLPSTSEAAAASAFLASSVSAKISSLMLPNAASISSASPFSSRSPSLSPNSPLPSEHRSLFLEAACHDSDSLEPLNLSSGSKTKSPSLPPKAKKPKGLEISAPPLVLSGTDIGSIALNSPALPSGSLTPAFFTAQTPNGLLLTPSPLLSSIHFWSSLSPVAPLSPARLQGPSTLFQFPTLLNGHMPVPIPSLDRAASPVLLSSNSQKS
The method, boiled down:
as §1

The target in a further experiment is T7, FEV (Homo sapiens, UniProt Q99581 1-238).
T7 sequence: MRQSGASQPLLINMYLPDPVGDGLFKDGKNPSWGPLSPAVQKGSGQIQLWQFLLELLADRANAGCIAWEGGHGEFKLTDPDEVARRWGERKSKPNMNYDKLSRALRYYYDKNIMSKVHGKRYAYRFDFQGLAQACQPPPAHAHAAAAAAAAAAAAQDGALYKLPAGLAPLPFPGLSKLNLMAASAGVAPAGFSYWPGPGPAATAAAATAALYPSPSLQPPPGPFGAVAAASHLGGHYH
The method, boiled down: as §1

Another experiment addresses ETV5 (Homo sapiens, UniProt P41161 1-510). The procedure, abridged: as §1
The next experiment concerns the target T8, SPIC (Homo sapiens, UniProt Q8N5J4 1-248).
T8 sequence: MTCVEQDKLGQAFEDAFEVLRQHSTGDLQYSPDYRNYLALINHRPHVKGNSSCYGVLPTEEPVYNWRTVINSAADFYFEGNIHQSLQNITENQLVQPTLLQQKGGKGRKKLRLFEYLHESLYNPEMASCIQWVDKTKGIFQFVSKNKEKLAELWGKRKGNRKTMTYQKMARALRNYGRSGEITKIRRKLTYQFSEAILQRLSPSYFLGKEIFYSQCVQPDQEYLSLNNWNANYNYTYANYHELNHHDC
The method, boiled down: as §1

For the next experiment, the target named is ELF4 (Homo sapiens, UniProt Q99607 1-663). The method, boiled down:
as §1

The target of a further experiment is T9, ELK4 (Homo sapiens, UniProt P28324-2 1-405).
T9 sequence: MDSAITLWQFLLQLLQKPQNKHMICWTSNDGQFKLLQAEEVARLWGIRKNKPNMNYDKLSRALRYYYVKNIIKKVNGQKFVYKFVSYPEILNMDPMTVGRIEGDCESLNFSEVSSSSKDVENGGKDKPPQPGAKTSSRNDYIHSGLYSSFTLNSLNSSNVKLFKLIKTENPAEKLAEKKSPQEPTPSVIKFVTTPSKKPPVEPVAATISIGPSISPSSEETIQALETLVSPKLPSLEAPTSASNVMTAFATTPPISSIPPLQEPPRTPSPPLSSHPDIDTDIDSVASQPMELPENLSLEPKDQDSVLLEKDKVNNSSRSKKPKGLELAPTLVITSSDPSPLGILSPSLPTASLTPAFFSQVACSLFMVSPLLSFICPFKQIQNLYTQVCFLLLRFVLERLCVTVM
The procedure, abridged: as §1

In a further experiment the target is T10, ETV2 (Homo sapiens, UniProt O00321 1-342).
T10 sequence: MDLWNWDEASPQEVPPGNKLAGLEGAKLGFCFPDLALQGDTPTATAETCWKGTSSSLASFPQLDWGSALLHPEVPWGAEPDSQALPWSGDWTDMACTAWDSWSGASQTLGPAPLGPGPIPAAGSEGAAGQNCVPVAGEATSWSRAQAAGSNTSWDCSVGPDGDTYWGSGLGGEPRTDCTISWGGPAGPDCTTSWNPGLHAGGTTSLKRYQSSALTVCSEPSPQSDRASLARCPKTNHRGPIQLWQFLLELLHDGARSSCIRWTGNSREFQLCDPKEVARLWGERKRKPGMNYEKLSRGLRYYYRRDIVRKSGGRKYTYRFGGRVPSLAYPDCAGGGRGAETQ
The procedure, abridged:
as §1

A further experiment concerns the target T11, ELF3 (Homo sapiens, UniProt P78545 1-371).
T11 sequence: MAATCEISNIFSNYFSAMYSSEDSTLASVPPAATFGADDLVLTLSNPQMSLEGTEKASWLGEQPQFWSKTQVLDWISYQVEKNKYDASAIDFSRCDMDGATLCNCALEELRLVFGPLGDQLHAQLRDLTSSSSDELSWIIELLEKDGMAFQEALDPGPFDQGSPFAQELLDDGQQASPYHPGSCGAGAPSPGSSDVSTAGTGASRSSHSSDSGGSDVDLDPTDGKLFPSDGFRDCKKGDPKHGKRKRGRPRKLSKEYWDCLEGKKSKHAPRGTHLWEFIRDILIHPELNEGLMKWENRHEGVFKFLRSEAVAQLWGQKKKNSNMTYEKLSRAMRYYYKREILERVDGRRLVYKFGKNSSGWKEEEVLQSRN
The procedure, abridged: as §1

In another experiment the target is CRX (Homo sapiens, UniProt O43186 1-299). The method, boiled down:
as §1

Another experiment has as its target ETV1 (Homo sapiens, UniProt P50549 1-477). The method, boiled down: as §1

CRX, sequence (O43186 whole entry): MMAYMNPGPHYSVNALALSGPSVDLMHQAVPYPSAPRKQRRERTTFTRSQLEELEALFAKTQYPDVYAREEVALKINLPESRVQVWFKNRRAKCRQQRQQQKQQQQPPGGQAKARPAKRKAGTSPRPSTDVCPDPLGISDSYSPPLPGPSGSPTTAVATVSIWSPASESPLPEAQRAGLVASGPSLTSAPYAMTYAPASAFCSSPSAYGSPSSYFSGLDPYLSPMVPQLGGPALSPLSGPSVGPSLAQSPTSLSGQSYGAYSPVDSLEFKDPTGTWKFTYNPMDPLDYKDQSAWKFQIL
ELF1, sequence (P32519 whole entry): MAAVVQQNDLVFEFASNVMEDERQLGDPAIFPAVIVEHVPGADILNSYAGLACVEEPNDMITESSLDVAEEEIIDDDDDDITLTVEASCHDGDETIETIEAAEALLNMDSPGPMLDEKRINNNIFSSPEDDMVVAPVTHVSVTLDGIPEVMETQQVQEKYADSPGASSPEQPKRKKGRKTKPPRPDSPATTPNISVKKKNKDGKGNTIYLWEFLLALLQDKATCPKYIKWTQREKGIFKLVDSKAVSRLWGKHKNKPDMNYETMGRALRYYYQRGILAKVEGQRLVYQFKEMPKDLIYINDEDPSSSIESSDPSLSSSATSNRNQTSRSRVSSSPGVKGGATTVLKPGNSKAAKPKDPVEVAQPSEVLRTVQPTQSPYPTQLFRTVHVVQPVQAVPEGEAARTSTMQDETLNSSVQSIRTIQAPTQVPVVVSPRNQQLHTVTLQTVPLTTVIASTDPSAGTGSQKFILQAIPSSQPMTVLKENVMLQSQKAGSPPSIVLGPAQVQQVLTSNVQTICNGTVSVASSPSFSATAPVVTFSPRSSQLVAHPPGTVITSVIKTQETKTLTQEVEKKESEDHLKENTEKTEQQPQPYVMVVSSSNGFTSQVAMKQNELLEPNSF
ETV5, sequence (P41161 whole entry): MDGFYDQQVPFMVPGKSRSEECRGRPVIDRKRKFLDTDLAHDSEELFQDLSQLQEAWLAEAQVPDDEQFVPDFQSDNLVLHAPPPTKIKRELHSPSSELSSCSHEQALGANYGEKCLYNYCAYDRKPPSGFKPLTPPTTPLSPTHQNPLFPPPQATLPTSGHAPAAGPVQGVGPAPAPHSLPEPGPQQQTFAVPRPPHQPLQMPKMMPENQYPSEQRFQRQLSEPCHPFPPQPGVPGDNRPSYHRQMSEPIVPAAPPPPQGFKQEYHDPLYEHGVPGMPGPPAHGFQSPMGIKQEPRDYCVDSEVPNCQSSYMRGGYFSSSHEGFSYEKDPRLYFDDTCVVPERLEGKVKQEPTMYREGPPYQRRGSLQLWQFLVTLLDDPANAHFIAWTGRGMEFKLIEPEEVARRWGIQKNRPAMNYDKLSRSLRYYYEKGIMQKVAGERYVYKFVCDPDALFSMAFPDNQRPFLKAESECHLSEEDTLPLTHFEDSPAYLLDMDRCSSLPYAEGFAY
ETV1, sequence (P50549 whole entry): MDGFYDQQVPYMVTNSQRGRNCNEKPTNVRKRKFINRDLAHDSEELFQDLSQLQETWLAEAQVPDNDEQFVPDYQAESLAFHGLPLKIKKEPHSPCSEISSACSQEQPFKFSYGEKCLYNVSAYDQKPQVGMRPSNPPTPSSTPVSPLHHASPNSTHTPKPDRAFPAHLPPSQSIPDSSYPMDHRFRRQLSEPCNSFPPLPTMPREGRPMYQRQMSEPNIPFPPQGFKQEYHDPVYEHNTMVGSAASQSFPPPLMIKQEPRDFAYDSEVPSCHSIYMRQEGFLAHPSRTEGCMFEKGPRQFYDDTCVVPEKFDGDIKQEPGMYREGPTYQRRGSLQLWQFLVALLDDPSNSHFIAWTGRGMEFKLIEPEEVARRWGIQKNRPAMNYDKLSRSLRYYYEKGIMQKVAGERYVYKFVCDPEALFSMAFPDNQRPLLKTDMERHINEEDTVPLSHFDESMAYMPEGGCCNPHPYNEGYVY
ELF4, sequence (Q99607 whole entry): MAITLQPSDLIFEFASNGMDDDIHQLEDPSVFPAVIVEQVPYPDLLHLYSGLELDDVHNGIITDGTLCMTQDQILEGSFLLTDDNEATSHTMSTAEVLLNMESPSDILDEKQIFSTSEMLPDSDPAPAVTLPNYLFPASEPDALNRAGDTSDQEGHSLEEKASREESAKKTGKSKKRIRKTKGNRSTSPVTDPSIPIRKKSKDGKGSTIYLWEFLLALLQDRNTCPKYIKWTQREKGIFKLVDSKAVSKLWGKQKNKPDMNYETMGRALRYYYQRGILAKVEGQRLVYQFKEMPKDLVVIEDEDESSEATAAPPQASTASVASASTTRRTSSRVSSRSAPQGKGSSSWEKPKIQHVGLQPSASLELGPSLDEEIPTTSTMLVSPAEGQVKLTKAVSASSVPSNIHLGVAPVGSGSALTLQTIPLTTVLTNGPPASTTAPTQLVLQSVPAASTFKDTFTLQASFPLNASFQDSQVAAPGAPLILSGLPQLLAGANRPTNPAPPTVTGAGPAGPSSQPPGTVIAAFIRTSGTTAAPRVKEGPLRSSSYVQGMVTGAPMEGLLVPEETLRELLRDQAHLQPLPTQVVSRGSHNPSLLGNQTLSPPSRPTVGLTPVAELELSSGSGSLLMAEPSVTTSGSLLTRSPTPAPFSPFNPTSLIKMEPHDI
SPIB, sequence (Q01892 whole entry): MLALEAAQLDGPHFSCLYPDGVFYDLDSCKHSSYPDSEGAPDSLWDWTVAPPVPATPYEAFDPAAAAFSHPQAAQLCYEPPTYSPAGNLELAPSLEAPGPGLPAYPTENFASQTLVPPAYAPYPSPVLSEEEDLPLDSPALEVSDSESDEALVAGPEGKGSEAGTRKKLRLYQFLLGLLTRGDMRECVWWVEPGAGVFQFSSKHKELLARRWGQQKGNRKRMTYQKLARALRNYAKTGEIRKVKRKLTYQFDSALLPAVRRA

With TACCCA, the binding signal is 1.01 fold enrichment (6-mer frequency, TF over GST control) with FLI1; 1.09 fold enrichment (6-mer frequency, TF over GST control) with ELK1; 1.12 fold enrichment (6-mer frequency, TF over GST control) in the experiment with GABPA; 1.03 fold enrichment (6-mer frequency, TF over GST control) with ERG; 1.07 fold enrichment (6-mer frequency, TF over GST control) in the experiment with ELF1; 1.05 fold enrichment (6-mer frequency, TF over GST control) with EHF. In addition, the binding signal was 1.09 fold enrichment (6-mer frequency, TF over GST control) in the experiment with SPI1; 1.1 fold enrichment (6-mer frequency, TF over GST control) with SPIB; 1.09 fold enrichment (6-mer frequency, TF over GST control) with ELK3; 1.03 fold enrichment (6-mer frequency, TF over GST control) with FEV; 1.11 fold enrichment (6-mer frequency, TF over GST control) with ETV5; 1.08 fold enrichment (6-mer frequency, TF over GST control) in the experiment with SPIC. For the same sequence, the binding signal in the experiment with ELF4 was 1.08 fold enrichment (6-mer frequency, TF over GST control); with ELK4, 1.02 fold enrichment (6-mer frequency, TF over GST control); with ETV2, 1.12 fold enrichment (6-mer frequency, TF over GST control); with ELF3 it was 1.18 fold enrichment (6-mer frequency, TF over GST control); in the experiment with CRX, 1.08 fold enrichment (6-mer frequency, TF over GST control); in the experiment with ETV1, 1.03 fold enrichment (6-mer frequency, TF over GST control).
